GRK2 inh – inhibitors of human GRK2 displacing RNA aptamer; P25098; bead flow cytometry, FAM-aptamer displacement from GRK2; inhibition of aptamer binding, % at 10 µM; 330,000 tested, 0.59% active; AID 488847;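 active means inhibition of aptamer binding above 40%, roughly 3 SD of noise, on plates passing a quality check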;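 further: median bead fluorescence of bound FAM aptamer so fluorescent compounds give negative values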
Target sequence (P25098 whole entry, looked up): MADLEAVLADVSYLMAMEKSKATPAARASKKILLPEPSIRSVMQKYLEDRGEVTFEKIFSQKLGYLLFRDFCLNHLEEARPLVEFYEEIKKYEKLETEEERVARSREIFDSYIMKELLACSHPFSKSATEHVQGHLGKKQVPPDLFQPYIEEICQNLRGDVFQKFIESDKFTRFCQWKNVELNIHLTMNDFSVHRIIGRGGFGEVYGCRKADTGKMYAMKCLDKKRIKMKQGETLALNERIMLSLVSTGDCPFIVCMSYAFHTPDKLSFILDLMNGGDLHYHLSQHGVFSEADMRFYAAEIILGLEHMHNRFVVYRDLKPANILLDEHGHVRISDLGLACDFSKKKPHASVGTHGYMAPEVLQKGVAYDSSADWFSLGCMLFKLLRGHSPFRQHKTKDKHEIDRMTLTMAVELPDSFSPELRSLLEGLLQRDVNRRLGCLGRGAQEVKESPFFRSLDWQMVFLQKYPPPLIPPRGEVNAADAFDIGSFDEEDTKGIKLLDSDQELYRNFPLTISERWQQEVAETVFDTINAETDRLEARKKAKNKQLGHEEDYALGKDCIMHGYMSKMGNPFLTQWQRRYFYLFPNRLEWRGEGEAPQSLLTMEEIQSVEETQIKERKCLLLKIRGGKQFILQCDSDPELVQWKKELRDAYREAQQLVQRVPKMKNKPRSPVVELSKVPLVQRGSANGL
PP1 inh – blocks human PP1-alpha phosphatase, a PP5 counter-screen; P62136; purified PP1alpha, OMFP fluorescence; inhibition, % at 6.7 µM; 320,000 tested, 0.9% active; AID 2235;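 active means inhibition above the mean inhibition of all tested compounds plus 3 SD, computed separately for each screening campaign, cut at about 15% in these data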
Granule exo inh – lytic granule exocytosis inhibition; TALL-104 LAMP-1 surface exposure, flow cytometry; cells stimulated with thapsigargin and PMA; inhibition, % at 10 µM; 360,000 tested, 0.66% active; AID 651702;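 active means inhibition above about 55%, limit read from the data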
Beta2AR agonist – agonists of human beta-2 adrenergic receptor inducing internalization; AID 504454; Am2.2-beta2AR cells, FAP receptor internalization, flow cytometry; P07550; response, % (test concentration not listed); 340,000 tested, 0.43% active;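 active means response above a set limit, near 3 SD of response in nonfluorescent compounds, cut at about 42% in these data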
NadD inh – inhibitors of Staphylococcus aureus NadD. purified NadD enzyme, colorimetric absorbance read-out. AID 602399. 360,000 tested, 0.78% active. inhibition, % at 20 µM; in the data active means inhibition above about 26%
GRK2 inh confirm – human GRK2 inhibition confirmation, cherry pick 1; 2,000 tested, 4% active; shares compounds with GRK2 inh; aptamer displacement, % at 10 µM; bead-bound GRK2, FAM-aptamer displacement, flow cytometry;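 active means aptamer displacement above 40%, near three times the noise of non-fluorescent compounds, on plates passing quality checks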;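 further: negative values mostly reflect intrinsic compound fluorescence rather than true enhancement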
Aptamer quench SP – aptamer fluorescence quenching in GRK2 counter-screen. shares compounds with GRK2 inh. Carboxyfluorescein RNA aptamer on beads, flow cytometry quenching; stronger effect = lower value. fluorescence response (% of DMSO), % at 10 µM. 2,000 tested, under 10 active. AID 504580;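 active means compounds that quench the bead-bound fluorescent RNA probe, cutting fluorescence to under half of the solvent control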;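 further: counterscreen run without GRK2 so only probe quenching by compound is measured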
GRK2 CP2 – confirmation of human GRK2 inhibitors binding RNA aptamer site; AID 504782; shares compounds with GRK2 inh; inhibition of aptamer binding, % at 10 µM; bead-bound GRK2, FAM-aptamer displacement, flow cytometry; 360 tested, under 10 active;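 active means inhibition of aptamer binding above 40%, about triple the noise seen with nonglowing compounds, on plates passing quality control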;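 further: negative values mostly come from compounds that fluoresce themselves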
FAM quench SP – aptamer fluorescence quenching in GRK2 counter-screen; shares compounds with GRK2 inh; carboxyfluorescein RNA aptamer beads, flow cytometry quenching; stronger effect = lower value; fluorescence response vs DMSO, % at 10 µM; 360 tested, under 10 active; AID 588494;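 active means response vs DMSO under 50%, meaning signal dropped by over half, treated as fluorescence quencher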;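 further: labelled aptamer on streptavidin beads without GRK2 as a quench counter-screen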
Numbers stand for hits. Compounds with a hit are over-represented: about 2.9% of the library has one in this group of screens.

How did COc1ccc(NC2CCCN(C(=O)c3ccc4nc(C)c(C)nc4c3)C2)cc1OC (centres undefined) do in these assays?
GRK2 inh: inactive; PP1 inh: inactive; Granule exo inh: inactive; Beta2AR agonist: inactive; NadD inh: inactive

What do the screens show for `CCOC(=O)c1ccc(N2C(=O)C3CCCN3C2=S)cc1` (centres undefined)?
GRK2 inh: 42; PP1 inh: inactive; Granule exo inh: inactive; Beta2AR agonist: inactive; NadD inh: inactive; GRK2 CP2: inactive; FAM quench SP: inactive

How did O=C(Nc1cccc(Cl)c1)c1cnc[nH]1 do in these assays?
GRK2 inh: 58; PP1 inh: inactive; Granule exo inh: inactive; Beta2AR agonist: inactive; NadD inh: inactive; GRK2 inh confirm: inactive; Aptamer quench SP: inactive

What do the screens show for `CSc1ccc(Cl)c(C(=O)NNC(=O)c2csc(N3CCOCC3)n2)c1`?
GRK2 inh: inactive; PP1 inh: inactive; Granule exo inh: inactive; Beta2AR agonist: inactive; NadD inh: inactive

Results for Cc1ccc(NC(=O)CN(C)CC(=O)Nc2ccc(N3CCOCC3)cc2)c(C)c1 ?
GRK2 inh: inactive; PP1 inh: inactive; Granule exo inh: inactive; Beta2AR agonist: inactive; NadD inh: inactive; GRK2 inh confirm: inactive; Aptamer quench SP: inactive

Results for COc1ccc(OC)c(/C=N/NC(=O)c2cc3c(OC)cccc3[nH]2)c1 ?
GRK2 inh: inactive; PP1 inh: inactive; Granule exo inh: inactive; Beta2AR agonist: inactive; NadD inh: inactive

How did Cc1ccc2cc(CN(Cc3nnnn3Cc3ccco3)CC3CCCO3)c(=O)[nH]c2c1C (centres undefined) do in these assays?
GRK2 inh: 64.0; PP1 inh: inactive; Granule exo inh: inactive; Beta2AR agonist: inactive; NadD inh: inactive; GRK2 inh confirm: inactive; Aptamer quench SP: inactive

How did Cc1cc(C)cc(C(O)c2ncc(-c3ccccc3)[nH]2)c1 (centres undefined) do in these assays?
Granule exo inh: inactive; NadD inh: inactive

Results for Cc1nc(C)c(C(=O)N/N=C/c2ccco2)s1 ?
GRK2 inh: inactive; PP1 inh: inactive; Granule exo inh: inactive; Beta2AR agonist: inactive; NadD inh: inactive

Results for Cc1cccc(N2CCN(S(=O)(=O)c3ccc4c(c3)CCCN4C(=O)C3CCC3)CC2C)c1 (centres undefined) ?
GRK2 inh: inactive; PP1 inh: inactive; Granule exo inh: inactive; Beta2AR agonist: inactive; NadD inh: inactive

What do the screens show for `Cc1cc(C)n(-c2nc3c(c(=O)[nH]c(=O)n3C)n2CC(O)COc2ccc(Cl)cc2Cl)n1` (centres undefined)?
GRK2 inh: 72; PP1 inh: inactive; Granule exo inh: inactive; Beta2AR agonist: inactive; NadD inh: inactive; GRK2 inh confirm: inactive; Aptamer quench SP: inactive

How did Nc1nc(OCC2CCCCC2)c2[nH]cnc2n1 do in these assays?
GRK2 inh: inactive; PP1 inh: inactive; Granule exo inh: inactive; Beta2AR agonist: inactive; NadD inh: inactive

How did Cc1ccc(NC(=O)CN2C(=O)S/C(=C/c3ccc(-c4cccc(C(=O)O)c4)o3)C2=O)cc1 do in these assays?
Granule exo inh: inactive; Beta2AR agonist: inactive; NadD inh: inactive

How did CC(C)Sc1nnc(NC(=O)c2ccc3c(c2)OCO3)s1 do in these assays?
GRK2 inh: inactive; PP1 inh: inactive; Granule exo inh: inactive; Beta2AR agonist: inactive; NadD inh: inactive

How did COC(=O)Cc1c(O)ccn(C2CC2)c1=O do in these assays?
GRK2 inh: 75.0; PP1 inh: inactive; Granule exo inh: inactive; Beta2AR agonist: inactive; NadD inh: inactive; GRK2 inh confirm: inactive; Aptamer quench SP: inactive

What do the screens show for `O=C(CSc1nc2ccccc2[nH]1)Nc1nc(-c2cccc(Br)c2)cs1`?
GRK2 inh: 75.0; PP1 inh: inactive; Granule exo inh: inactive; Beta2AR agonist: inactive; NadD inh: inactive; GRK2 CP2: inactive; FAM quench SP: inactive

What do the screens show for `O=S(=O)(/N=C(\Sc1ccccc1)c1ccccc1)c1ccc(Cl)cc1`?
GRK2 inh: inactive; PP1 inh: inactive; Granule exo inh: inactive; Beta2AR agonist: inactive; NadD inh: inactive
